# Bioassay records as filed in PubChem.
# PAFAH1B2 FP inh = inhibitors of human PAFAH1B2; inhibition, % at 3.39 µM; recombinant PAFAH1B2, FP-rhodamine activity probe, fluorescence polarization; 1.2% of 340,000 active;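 active means inhibition above the mean of all tested compounds plus 3 SD, cut at about 24% in these data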;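 further: 0% = enzyme with DMSO and 100% = wells lacking PAFAH1B2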
# Target sequence (P68402 whole entry, looked up): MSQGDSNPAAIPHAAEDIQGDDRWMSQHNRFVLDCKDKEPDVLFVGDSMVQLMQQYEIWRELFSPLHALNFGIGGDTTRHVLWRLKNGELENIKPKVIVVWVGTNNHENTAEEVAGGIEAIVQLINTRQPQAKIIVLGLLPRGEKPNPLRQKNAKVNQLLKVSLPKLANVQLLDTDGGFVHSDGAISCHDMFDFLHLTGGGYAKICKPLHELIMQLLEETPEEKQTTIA
# PAFAH1B3 inh = PAFAH1B3 (human) inhibition. Q15102. recombinant PAFAH1B3, FP-rhodamine probe, fluorescence polarization. inhibition, % at 3.39 µM. 0.28% of 340,000 active;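 active means inhibition above the screen-wide average of all tested compounds plus 3 SD, cut at about 25% in these data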;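 further: 0% = enzyme with DMSO only and 100% = wells lacking PAFAH1B3 protein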
# pPAFAH inh = inhibitors of human plasma PAF acetylhydrolase (pPAFAH) | recombinant pPAFAH, FP-rhodamine probe fluorescence polarization | inhibition, % at 3.39 µM | 1.5% of 330,000 active | AID 463082;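 active means inhibition above the mean inhibition across the screen plus 3 SD, cut at about 25% in these data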;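 further: inhibitors block binding of the rhodamine activity-based probe so polarization drops; 0% = enzyme with DMSO and 100% = wells lacking pPAFAH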
# Fam108B inh = blocks mouse Fam108B hydrolase in RBBP9 counter-screen. recombinant Fam108B, FP-Rh probe fluorescence polarization. inhibition, % at 9.51 µM. 0.33% of 300,000 active. AID 1947;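 active means inhibition above the screen mean inhibition plus 3 SD, computed separately per campaign, cut at about 18% in these data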;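 further: inhibitors lower polarization as less probe binds the enzyme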
# PME-1 primary = blocks human protein phosphatase methylesterase 1; inhibition, % at 5.9 µM; AID 2130; 0.53% of 320,000 active; recombinant PME-1, FP-Rh probe fluorescence polarization;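 active means inhibition above the campaign mean of all compounds plus 3 SD, cut at about 26% in these data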;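 further: competitive labeling of PME-1 active site by serine hydrolase directed probe; 0% = PME-1 with DMSO and 100% = wells lacking PME-1 enzyme; inhibitors block probe labeling so polarization falls and inhibition rises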
# Target sequence (Q9Y570 whole entry, looked up): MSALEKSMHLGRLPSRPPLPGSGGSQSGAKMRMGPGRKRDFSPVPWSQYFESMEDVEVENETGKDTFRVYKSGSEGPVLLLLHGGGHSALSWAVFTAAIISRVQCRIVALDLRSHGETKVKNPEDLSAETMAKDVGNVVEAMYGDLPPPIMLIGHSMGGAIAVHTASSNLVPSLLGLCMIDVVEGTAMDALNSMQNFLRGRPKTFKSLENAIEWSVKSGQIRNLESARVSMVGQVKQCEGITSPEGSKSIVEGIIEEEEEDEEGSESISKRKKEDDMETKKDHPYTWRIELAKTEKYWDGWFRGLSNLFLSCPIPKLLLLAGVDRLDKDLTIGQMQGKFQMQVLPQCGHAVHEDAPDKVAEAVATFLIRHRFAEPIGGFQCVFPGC
# PAFAH2 inh = inhibitors of human PAFAH2 | AID 492956 | recombinant PAFAH2, FP-rhodamine activity probe, fluorescence polarization | Q99487 | inhibition, % at 3.39 µM | 0.99% of 340,000 active;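 active means inhibition above the mean over all tested compounds plus 3 SD, cut at about 30% in these data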;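 further: inhibitors block probe labeling of enzyme so polarization drops; 0% = enzyme with DMSO and 100% = wells lacking PAFAH2 protein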
# PAFAH2 confirm = PAFAH2 (human) inhibition, confirmed; shares compounds with PAFAH2 inh; 65% of 2,300 active; inhibition, % at 3.39 µM; recombinant PAFAH2, FP-rhodamine activity probe, fluorescence polarization; AID 493030;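 active means mean inhibition over three repeats above a set limit taken from the earlier primary screen, cut at about 30% in these data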;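 further: inhibitor blocks binding of rhodamine activity probe so polarization falls; 0% = enzyme with DMSO and 100% = wells lacking PAFAH2 protein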
# * hit, by the source's call; . = no result shown. Rows were chosen to be rich in hits. Some 2.8% of all compounds tested hit in one or more screens of this group.
SMILES,PAFAH1B2 FP inh,PAFAH1B3 inh,pPAFAH inh,Fam108B inh,PME-1 primary,PAFAH2 inh,PAFAH2 confirm
NS(=O)(=O)c1ccc(CNC(=O)CNC(=O)c2ccc(F)cc2)cc1,3,2,-1,6,2,-2,.
CN(C(=O)c1ccccc1C(=O)OCC(=O)Nc1ccc(OC(F)F)cc1)c1ccccc1,-3,3,15,.,6,65*,56*
CNS(=O)(=O)c1cccc(C(=O)OCC(=O)Nc2ccc(OC)cc2[N+](=O)[O-])c1,-1,3,8,-2,9,31*,27
CC12CC3CC1C(C(=O)O2)C3C(=O)O (configuration not stated),0,2,.,.,.,-4,.
COc1cc(N)c(Cl)cc1C(=O)OCC(=O)N1CCc2ccccc21,3,0,2,.,7,33*,18
Cc1cc(/N=C/C=C2/N(C)c3ccccc3C2(C)C)n(CCC#N)n1,5,9,.,.,.,1,.
CC(=O)Nc1ccc(C(=O)OCC(=O)c2ccc(F)cc2)cc1,5,5,-9,-1,-1,38*,36*
COc1ccc(C(=O)COC(=O)c2ccccc2C(=O)N(C)c2ccccc2)c(OC)c1,2,3,13,-5,-3,1,.
COc1cc(N(C)C)ccc1C=c1c2ccccc2n2c1cc(-c1ccccc1)[n+]2C,-22,-30,.,.,.,-34,.
CN(C)S(=O)(=O)c1cccc(C(=O)Nc2cc(S(=O)(=O)N3CCOCC3)ccc2O)c1,-3,6,.,.,.,50*,50*
COc1cc2c(cc1OC)-c1cc(OCc3cccnc3)nc(=O)n1CC2,1,-7,.,.,.,61*,54*
O=C(COC(=O)c1cccc(N2C(=O)c3ccccc3C2=O)c1)Nc1ccccc1,5,7,15,-9,-5,70*,71*
C=CCSC1=N/C(=C\c2ccc3c(c2)OCO3)C(=O)S1,-2,10,9,9,-2,32*,31*
COc1ccc(OC)c(/C=C/C(=O)OCC(=O)Nc2cccc(C(C)=O)c2)c1,0,-8,-2,-3,-4,68*,62*
O=C(OCc1nnc(-c2ccccc2)o1)c1ccc(CO)cc1,0,8,2,1,-1,55*,56*
CC1CCCC(NC(=O)COC(=O)c2ccc3c(c2)OCCO3)C1C (configuration not stated),3,8,14,.,.,84*,76*
C[C@H](CO)N1C[C@H](C)[C@@H](CN(C)Cc2ccccc2)Oc2ccc(NC(=O)CCCCCC(=O)Nc3ccccc3N)cc2C1=O,2,6,-1,.,.,4,.
CN(C)c1cccc(C(=O)OCC(=O)NCc2ccco2)c1,-1,-6,9,1,9,57*,44*
CN(C)CCCN1c2ccccc2Sc2ccc(C(F)(F)F)cc21,8,11,11,0,-1,-12,.
O=C(COC(=O)c1ccc(F)cc1F)Nc1cc(S(=O)(=O)N2CCOCC2)ccc1Cl,3,11,.,.,.,34*,20
O=C(COC(=O)c1ccc2c(c1)OCO2)Nc1ccccc1F,2,7,6,.,-4,54*,49*
COc1ccc(NC(=O)COC(=O)CC2CCCCC2)cc1,-2,0,7,.,-3,48*,42*
Cc1ccc(S(=O)(=O)N(C)C)cc1NC(=O)COC(=O)c1ccc2c(c1)NC(=O)CS2,4,8,4,-2,16,52*,43*
CCN(CC)c1ccc(S(=O)(=O)N2CCOCC2)cc1NC(=O)COC(=O)COc1ccccc1C,-8,-1,3,-1,4,1,.
CN(C(=O)c1ccccc1C(=O)OCC(=O)Nc1ccc(S(N)(=O)=O)cc1)c1ccccc1,3,8,4,4,4,-5,.
SMILES,PAFAH1B2 FP inh,PAFAH1B3 inh,pPAFAH inh,Fam108B inh,PME-1 primary,PAFAH2 inh,PAFAH2 confirm
CC(=O)Nc1ccc(OCC(=O)NCc2ccccc2)cc1,-7,-4,-2,-1,4,-6,.
O=C(CN(C1CCCCC1)S(=O)(=O)c1ccc(F)cc1)NCC1CCCO1 (configuration not stated),6,8,.,.,.,3,.
COc1ccc(C(=O)OCC(=O)Nc2ccccc2)cc1[N+](=O)[O-],7,3,8,2,-2,71*,73*
Cn1nnnc1SCC(=O)Nc1cccc(S(=O)(=O)N2CCCC2)c1,6,5,-2,1,2,0,.
COc1cccc(CC(=O)Nc2cc(S(=O)(=O)N3CCOCC3)ccc2OC)c1,3,4,.,.,.,39*,29
O=C(COC(=O)/C=C/c1ccccc1)NC1CCCCCC1,2,7,.,.,.,89*,82*
C[C@H](NC(=O)[C@H]1N2C(=O)c3ccccc3C2SC1(C)C)C(=O)NCC1CCCO1 (some centres not stated),7,1,3,0,-3,-4,.
O=C(COC(=O)/C=C/c1cccs1)Nc1cccc(S(=O)(=O)N2CCCC2)c1,1,11,5,3,4,64*,57*
O=C(COC(=O)c1ccc(O)cc1)Nc1ccc2c(c1)OCO2,2,4,11,.,.,89*,81*
O=C(Cn1cnc2ccccc21)NC(c1ccccc1)c1ccccc1,2,8,0,-2,4,6,.
CNNC(=S)Nc1cccc(C(F)(F)F)c1,.,.,0,-1,-1,.,.
Cc1ccc(C(=O)OCC(=O)NCCC2=CCCCC2)cc1N,6,0,9,-2,0,2,.
O=C(COc1cccc(Cl)c1)N/N=C\c1cc2ccccc2nc1Cl,-3,3,0,-1,-1,-5,.
Cc1cc(C(=O)COC(=O)c2ccc(O)cc2)c(C)n1CC(F)(F)F,0,2,14,.,-4,31*,23
Nc1nc(-c2ccccc2)c(CCCOc2ccc(NC(=O)CBr)cc2)c(=O)[nH]1,0,12,.,.,.,4,.
O=C(Nc1cc(S(=O)(=O)N2CCOCC2)ccc1O)c1ccco1,4,3,5,-3,1,57*,44*
COc1ccc(CNC(=O)COC(=O)CCOc2ccccc2)cc1,-1,-6,13,0,5,-8,.
O=C(CSc1nccc(=O)[nH]1)NN(c1ccccc1)c1ccccc1,1,10,1,3,-4,-4,.
Cc1cc(C)n(-c2ccc(C(=O)OCc3ccccc3)cc2)n1,1,-7,12,0,9,-4,.
O=C(NC(=S)/C(=C1\CCCCCN1)[N+](=O)[O-])c1ccccc1,5,2,4,.,.,-2,.
